D2 PAM-1 = potentiates the human D2 dopamine receptor allosterically | P14416 | DiscoveRx D2 beta-arrestin cells, luminescence, 90 min; 100% = 57 uM dopamine signal | potentiation, % (no concentration beside the values) | actives 0.23% (n = 360,000) | AID 624464; in the data active = potentiation above about 50%; inconclusive = mostly about 30% to 49%
Target sequence (P14416 whole entry, looked up): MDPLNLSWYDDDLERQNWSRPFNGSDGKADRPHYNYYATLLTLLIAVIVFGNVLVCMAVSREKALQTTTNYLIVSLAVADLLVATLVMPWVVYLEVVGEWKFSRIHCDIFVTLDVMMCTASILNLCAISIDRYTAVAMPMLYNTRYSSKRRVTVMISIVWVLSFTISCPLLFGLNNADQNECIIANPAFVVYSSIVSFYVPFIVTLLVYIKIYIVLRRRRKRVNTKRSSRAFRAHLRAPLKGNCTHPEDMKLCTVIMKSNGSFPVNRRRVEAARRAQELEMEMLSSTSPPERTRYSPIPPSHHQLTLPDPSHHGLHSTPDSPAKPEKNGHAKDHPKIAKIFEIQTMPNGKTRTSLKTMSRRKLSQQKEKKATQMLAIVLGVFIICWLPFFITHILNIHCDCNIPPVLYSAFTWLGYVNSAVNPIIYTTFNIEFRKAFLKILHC
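D2 cells co-treated with compound plus 50 nM dopamine (EC20) for 90 min at 37 deg C to detect potentiation. Beta-arrestin recruitment was read as enzyme-fragment luminescence after 1 h at ambient temperature. Full response was set by 57 uM dopamine.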
D2 antag = antagonizes the human D2 dopamine receptor. P14416. actives 2% (n = 340,000). HEK293 TREx D2 cells, calcium flux, dopamine EC80. inhibition, % at 10 µM. AID 485344; in the data active = inhibition above about 30%; inactive = below that, where a call was filed
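Compounds are added to dye-loaded, induced HEK293 T-REx cells coupled to calcium release via D2; after a 3 min kinetic read an EC80 dopamine stimulus is given and fluorescence is recorded for 3 more min.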
D2 ag-1 = D2 dopamine receptor (human) agonism | P14416 | activation, % at 2 µM | HEK293 T-REx D2 cells, calcium flux agonist mode | AID 485358 | actives 0.53% (n = 340,000);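 active = activation over 3 SD above normal in the single-dose calcium agonist read, cut at about 30% in these data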
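In this primary screen, compounds producing a positive calcium signal within 180 s of addition to tetracycline-induced, force-coupled HEK293 Trex D2 cells are flagged; cells are dye-loaded with a no-wash calcium kit beforehand.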
D2 PAM-2 = positively modulates the human D2 dopamine receptor allosterically; potentiation, % at 10 µM; HEK293 T-REx D2, calcium flux, EC20 dopamine potentiation; AID 485347; actives 0.34% (n = 340,000);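 active = potentiation over 3 SD above the plate norm, cut at about 30% in these data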
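Tetracycline-induced Hek293 Trex D2 cells, force-coupled to calcium, loaded with no-wash calcium dye. Compound added with 180 s kinetic read for agonism, then EC20 dopamine and a further 180 s read for potentiation.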
D2 ag-2 = activates the human D2 dopamine receptor | DiscoveRx PathHunter D2 beta-arrestin, luminescence, 90 min; 100% = 57 uM dopamine signal | activation, % (test concentration not listed) | actives 0.084% (n = 360,000) | AID 624465; in the data active = activation above about 40%; inconclusive = between about 15% and that limit
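Agonist mode: compounds alone added to overnight-plated D2 PathHunter cells for 90 min at 37 C, with 57 uM final dopamine (EC100) defining full response. Beta-arrestin recruitment detected by chemiluminescent reagent, read after 1 h at ambient temperature.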
A number is an active result; i = inactive; ? = inconclusive; nt = no result given. Rows were chosen to be rich in hits. Some 2.4% of all compounds tested hit in one or more screens of this group.

SMILES	D2 PAM-1	D2 antag	D2 ag-1	D2 PAM-2	D2 ag-2
Cn1c(-c2nonc2NC(=O)c2ccc(C(C)(C)C)cc2)nc2ccccc21	nt	44	i	i	nt
CSc1ccc(CN2CCCC(CO)(Cc3ccccc3)C2)cc1 (stereo unspecified)	i	51	i	i	i
CC(C)(C)CC(=O)N1CCN(c2ccc(S(=O)(=O)N3CCOCC3)cc2[N+](=O)[O-])CC1	i	i	i	i	i
Cc1ccccc1/C=N/NC(=O)c1cccnc1	i	i	i	i	i
COc1ccccc1N1CCN(Cc2cn[nH]c2-c2ccc(F)cc2)CC1	i	82	i	i	i
CC1CCC(C(C)C)C(OC(=O)C[n+]2cc(-c3ccc(Cl)cc3)n3c2CCCCC3)C1 (stereo unspecified)	i	33.1	i	i	i
CC(=O)c1cccc(NC(=O)C2Cc3c(-c4ccc(Cl)cc4)ccnc3O2)c1 (stereo unspecified)	i	nt	nt	nt	i
CCOC(=O)c1c(NC(=O)CSc2ncn[nH]2)sc(C)c1C	i	38.1	i	i	i
O=S(=O)(Nc1cccc(-c2ccc(N3CCOCC3)nn2)c1)c1ccc(F)c(C(F)(F)F)c1	nt	nt	nt	i	nt
CCOC(=O)C1=C(CN2CCN(C(=O)c3ccco3)CC2)NC(=O)NC1c1ccc(C)cc1 (stereo unspecified)	i	37	i	i	i
CC(=O)c1ccc(OCCCC(=O)Nc2cc(S(=O)(=O)N3CCCCC3)ccc2C)cc1	i	i	i	i	i
CCN(CC)c1ccc(/C=C(/C#N)c2nc3ccc(C)cc3[nH]2)c(OC(C)C)c1	i	i	42	i	i
CCOC(=O)c1ccc(NC(=O)CN2C(=O)NC3(CCCCCCC3)C2=O)cc1	i	38	i	i	i
C=C1CC(C)OC(c2ccccc2OCC(O)CN2CCCCC2)C1 (stereo unspecified)	i	65	i	i	i
O=C(C[n+]1ccccc1)N/N=C/c1ccccc1Cl	i	36	i	i	i
CCCCNC(=O)C1(C)CCCCCN1Cc1cccc2c(OC)cc(C(=O)OCC)cc12 (stereo unspecified)	i	nt	nt	nt	i
CCC(=O)NC1=C(NC(C)c2ccccc2)C(=O)c2ccccc2C1=O (stereo unspecified)	?	i	i	i	i
COCCCNC(=O)c1ccc(CS(=O)(=O)c2ccccc2OC)o1	i	33	i	i	i
COc1ccc(Cl)cc1NC(=O)CSc1nc(=O)n(Cc2ccco2)c2c1CCC2	nt	nt	i	i	nt
Cc1cccn2c(Nc3ccc4c(c3)OCCO4)c(-c3ccc(Br)o3)nc12	nt	nt	i	i	nt
O=C(O)c1ccccc1-c1ccc(/C=c2\sc3nc4cc(Br)cnc4n3c2=O)o1	i	i	i	i	i
CC1CCC(=O)N(CCSc2ccccc2)CC1 (stereo unspecified)	i	33	i	i	i
CC(C)c1nnc(NC(=O)CCC(=O)Nc2ccc(F)cc2)s1	i	i	i	i	i
O=C(NC1=NCCS1)c1cc(-c2cccnc2)nc2ccccc12	i	33	i	i	i
CCN1CCCC1CNC(=O)c1cc(OC)c(OC)c(OC)c1 (stereo unspecified)	i	i	i	i	i
SMILES	D2 PAM-1	D2 antag	D2 ag-1	D2 PAM-2	D2 ag-2
Cc1ccc(S(=O)(=O)NCCC(=O)N2CCN(S(=O)(=O)c3ccccc3)CC2)cc1C	i	i	i	i	i
Cc1cccc(C)c1OCC(O)CN1CCc2ccccc2C1 (stereo unspecified)	i	nt	nt	nt	i
O=C(/C=C\c1ccc2c(c1)OCO2)NC1CC(=O)N(c2cccc(F)c2)C1 (stereo unspecified)	nt	nt	i	i	nt
Cn1c(=O)c2c(ncn2CC(=O)NC[C@H]2O[C@@H](n3cnc4c(N)ncnc43)[C@H](O)[C@@H]2O)n(C)c1=O	i	nt	nt	nt	i
CN(C)S(=O)(=O)c1cc(NC(=O)CNCc2ccc(F)cc2)ccc1Cl	i	44	i	i	i
Cc1ccccc1Cn1c(CN2CCC(C(=O)NCCc3ccccc3)CC2)cc2ccccc21	nt	nt	i	i	nt
CCOC(=O)c1sc2nc(C)nc(SCC(=O)NC3CCS(=O)(=O)C3)c2c1C (stereo unspecified)	i	i	i	42	i
COc1ccccc1NS(=O)(=O)c1ccc(C(=O)NCC(c2ccco2)N(C)C)cc1 (stereo unspecified)	i	i	i	i	i
COc1cc(C(C)n2nnc3ccccc32)ccc1O (stereo unspecified)	i	nt	nt	nt	i
CCCN(CCC)CCCNC(=S)Nc1ccc2nc3n(c(=O)c2c1)CCCCC3	i	i	32	i	i
COc1ccc(C2CC(c3ccccc3)n3nnnc3N2)cc1 (stereo unspecified)	i	i	i	i	i
Cc1oc(-c2cccc(Cl)c2)nc1CSc1nncn2c1cc1occc12	nt	nt	i	i	nt
COC(=O)C1CCN(S(C)(=O)=O)CC1	i	i	i	42.2	i
